In PubChem BioAssay (Tox21):
Records with an inconclusive call do not appear. Activity calls are given as the source filed them. Unless noted, calls follow the shape of the dose curve; as a rule, active = well fitted curve in the direction sought with a large enough effect in the repeat runs; inconclusive = weak or mixed curves; inactive = no such curve, though single readings can be large; an effect the other way counts as inactive or inconclusive.

Assays:
[1] = target: Acetylcholinesterase (Homo sapiens) (UniProt P22303); assay: Acetylcholinesterase (AChE) small molecule antagonists: enzyme-based qHTS assay (AID 1347397; calls by dose curve; also: nearly all actives have a fitted effect of over 55% in size); conditions: Potency: AChE enzyme activity inhibition; outcome: AChE enzyme activity inhibition
Chain of Acetylcholinesterase (Homo sapiens) (P22303 whole entry, looked up): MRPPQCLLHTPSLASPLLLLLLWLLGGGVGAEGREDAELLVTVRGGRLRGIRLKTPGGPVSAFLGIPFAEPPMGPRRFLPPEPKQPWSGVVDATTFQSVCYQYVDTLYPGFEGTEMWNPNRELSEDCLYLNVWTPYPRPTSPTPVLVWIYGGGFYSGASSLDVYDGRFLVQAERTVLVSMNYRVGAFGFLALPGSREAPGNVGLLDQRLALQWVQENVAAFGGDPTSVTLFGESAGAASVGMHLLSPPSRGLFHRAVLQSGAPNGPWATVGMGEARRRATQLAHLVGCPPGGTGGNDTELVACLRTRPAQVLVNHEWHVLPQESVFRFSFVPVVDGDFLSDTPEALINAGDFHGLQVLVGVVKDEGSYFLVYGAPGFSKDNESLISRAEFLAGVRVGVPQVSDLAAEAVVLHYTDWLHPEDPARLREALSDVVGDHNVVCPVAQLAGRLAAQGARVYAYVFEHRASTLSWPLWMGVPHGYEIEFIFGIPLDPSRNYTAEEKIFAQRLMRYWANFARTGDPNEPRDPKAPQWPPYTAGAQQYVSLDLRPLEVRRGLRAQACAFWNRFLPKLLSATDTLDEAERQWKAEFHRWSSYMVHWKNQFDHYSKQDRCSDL
Summary of the method: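 Human recombinant acetylcholinesterase; substrate acetylthiocholine; thiocholine quantified with DTNB (colorimetric). Compound preincubation 30 min RT; reaction 10 min RT.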

[2] = target: Acetylcholinesterase (Homo sapiens) (UniProt P22303); assay: Acetylcholinesterase (AChE) small molecule antagonists: enzyme-based qHTS assay with human liver microsomes (AID 1347399; calls by dose curve; also: nearly all actives have a fitted effect of over 60% in size); conditions: Potency: qHTS inhibition; outcome: qHTS inhibition
Summary of the method: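 Recombinant human AChE (50 mU/mL in the enzyme mix) and human liver microsomes (0.25 mg/mL final) were preincubated with compound and NADPH (0.25 mg/mL final) for 30 min at 37 C. Acetylthiocholine/DTNB was then added; thiocholine was read colorimetrically after 10 min at room temperature.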

[3] = target: Acetylcholinesterase (Homo sapiens) (UniProt P22303); assay: Acetylcholinesterase (AChE) small molecule antagonists: fluorescence cell-based qHTS assay (AID 1347398; calls by dose curve; also: nearly all actives have a fitted effect of over 50% in size; also: potency is read from the fitted curve at half-maximal effect); conditions: Potency: AChE activity; outcome: AChE activity
Summary of the method: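 Thiocholine generated from acetylthiocholine by SH-SY5Y cell AChE is detected with Thiolite Green (Ex/Em 490/520 nm) after 40 min at room temperature, following 30 min compound pretreatment at 37 C.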

[4] = qHTS assay for small molecule agonists of the p53 signaling pathway (AID 651631; calls by dose curve; also: nearly all actives have a fitted effect of over 15% in size)
Summary of the method: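 HCT-116 p53RE-bla reporter line, 16 h compound treatment at 37 °C, then fluorescence after 2 h with B/G FRET substrate.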

[5] = qHTS assay for small molecules that induce genotoxicity in human embryonic kidney cells expressing luciferase-tagged ATAD5 (AID 651632); also: nearly all actives have a fitted effect of over 15% in size
Summary of the method: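 HEK293T cells carrying a luciferase reporter tagged to ATAD5 were exposed to compound or DMSO vehicle for 16 hr at 37C, 5% CO2. Amplite was added, and after 30 min at room temperature luciferase activity was read as a marker of ATAD5 induction.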

[6] = qHTS assay for small molecule agonists of the p53 signaling pathway - cell viability (AID 651633; calls by dose curve;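 also: p53RE-bla HCT reporter cells with a stable beta-lactamase p53 reporter; series mostly up to about 83 µM; nearly all actives have a fitted effect of over 30% in size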)
Summary of the method: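 p53RE-bla cells, seeded at 4,000 per well and rested 5 h at 37 C/5% CO2, received compounds in DMSO for 16 h at 37 C. CellTiter-Glo was then added, and luminescence was read after 30 min at room temperature to gauge cytotoxicity.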

[7] = qHTS assay for small molecules that induce genotoxicity in human embryonic kidney cells expressing luciferase-tagged ATAD5 - cell viability (AID 651634; calls by dose curve; also: nearly all actives have a fitted effect of over 25% in size)
Summary of the method: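 HEK293T cells expressing luciferase-tagged ATAD5 were exposed to compound or DMSO for 15.5 hr at 37C, 5% CO2. Viability was then read as live-cell protease activity by CellTiter-Fluor fluorescence after 30 min at 37C.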

[8] = qHTS assay for small molecule disruptors of the mitochondrial membrane potential - cell viability (AID 720634; calls by dose curve;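 also: human HepG2 liver cancer cells; series mostly up to about 83 µM; nearly all actives have a fitted effect of over 20% in size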)
Summary of the method: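 HepG2 cells seeded overnight at 37 C, then exposed to compound or DMSO for 1 hr at 37 C, 5% CO2. m-MPI dye added, then CellTiter-Glo for 30 min at room temperature; viability read as ATP luminescence.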

[9] = qHTS assay to test for compound auto fluorescence at 590 nm (red) in HepG2 cells (AID 720674)
Summary of the method: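 Rose Bengal sodium served as the red fluorophore standard. HepG2 monolayers (overnight attachment, MEM with 10% FBS) were exposed to test compounds for 1 hr at 37 C and read at Ex 540/Em 590 nm.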

[10] = qHTS assay to test for compound auto fluorescence at 590 nm (red) in HEK293 cells (AID 720679)
Summary of the method: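 HEK293 cells (2,000/well, medium with 10% dialyzed FBS) attached for 4-5 hr at 37C, received 23 nL compound and were incubated overnight at 37C, 5% CO2. Red fluorescence was then read at 540/590nm Ex/Em, referenced to Rose Bengal sodium.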

[11] = qHTS assay to test for compound auto fluorescence at 460 nm (blue) in HEK293 cell free culture (AID 720681)
Summary of the method: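 Test compounds were pinned into cell-free culture medium (DMEM with 10% FBS) and fluorescence was read directly at Ex/Em 405/460 nm. Signals were expressed as fluorescence equivalents of triamterene, with DMSO vehicle as control.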

[12] = qHTS assay to test for compound auto fluorescence at 535 nm (green) in HEK293 cell free culture (AID 720682)
Summary of the method: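 Steps: dispense DMEM/10% FBS into empty wells; pin in compound or DMSO; measure fluorescence at 485/535 nm. Values are fluorescein equivalents.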

[13] = qHTS assay to test for compound auto fluorescence at 590 nm (red) in HEK293 cell free culture (AID 720683)
Summary of the method: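 Tox21 10K library compounds were pinned into cell-free DMEM with 10% FBS and fluorescence was read at excitation 540 nm. Activity is expressed as Rose Bengal sodium equivalency.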

[14] = qHTS assay to test for compound auto fluorescence at 590 nm (red) in HepG2 cell free culture (AID 720684)
Summary of the method: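 Measured in medium alone (MEM containing 10% FBS) following pintool addition of compound; emission at 590 nm with 540 nm excitation, referenced to Rose Bengal sodium.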

[15] = qHTS assay to test for compound auto fluorescence at 535 nm (green) in HepG2 cell free culture (AID 720686)
[16] = qHTS assay to test for compound auto fluorescence at 460 nm (blue) in HepG2 cells (AID 720687)
Summary of the method: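 Cells (2,000/well in MEM with 10% FBS) attached overnight at 37 C, then were exposed to compound or DMSO for 1 hr at 37 C, 5% CO2. Fluorescence read at Ex/Em 405/460 nm, expressed as triamterene-equivalent signal.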

[17] = qHTS assay to identify small molecule antagonists of the glucocorticoid receptor (GR) signaling pathway - cell viability counter screen (AID 720693); also: nearly all actives have a fitted effect of over 55% in size
[18] = qHTS assay for identifying genotoxic compounds that show differential cytotoxicity against isogenic chicken DT40 cell lines with known DNA damage response pathways - wild type cell line (AID 743012); also: potency is read from the fitted curve at half-maximal effect; nearly all actives have a fitted effect of over 60% in size
Summary of the method: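 Parental DNA repair-proficient DT40 cells, 300 per well, were pre-incubated ~0.5 h at 37 C/5% CO2, pin-dosed with compounds in DMSO, then incubated 40 h. Viability was read as CellTiter-Glo luminescence after 30 min at room temperature.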

[19] = qHTS assay for identifying genotoxic compounds that show differential cytotoxicity against isogenic chicken DT40 cell lines with known DNA damage response pathways - Rev3 mutant cell line (AID 743014); also: potency is read from the fitted curve at half-maximal effect; nearly all actives have a fitted effect of over 55% in size
[20] = qHTS assay for identifying genotoxic compounds that show differential cytotoxicity against isogenic chicken DT40 cell lines with known DNA damage response pathways - Rad54/Ku70 mutant cell line (AID 743015); also: potency is read from the fitted curve at half-maximal effect; nearly all actives have a fitted effect of over 60% in size
[21] = qHTS assay to identify small molecule antagonists of the androgen receptor (AR) signaling pathway - cell viability counter screen (AID 743033; also: nearly all actives have a fitted effect of over 45% in size)
[22] = qHTS assay to identify small molecule antagonists of the thyroid receptor (TR) signaling pathway - cell viability counter screen (AID 743064); also: potency is read from the fitted curve at half-maximal effect; nearly all actives have a fitted effect of over 50% in size
Summary of the method: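 Plate GH3.TRE-Luc cells; incubate 4 h at 37 °C; add compound, then T3 to 1 nM final; incubate 23.5 h; add CellTiter-Fluor; incubate 30 min at 37 °C, 5% CO2; read fluorescence.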

[23] = qHTS assay to identify small molecule antagonists of the thyroid receptor (TR) signaling pathway (AID 743065); also: potency is read from the fitted curve at half-maximal effect; nearly all actives have a fitted effect of over 55% in size
Summary of the method: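 GH3.TRE-Luc rat pituitary cells carrying two TR response elements driving luciferase were plated for 4 h, given compound plus 1 nM T3 (final), and incubated 23.5 h at 37 C. ONE-Glo luminescence measured reporter inhibition; CellTiter-Fluor fluorescence tracked cytotoxicity.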

[24] = tested on: thyroid hormone receptor (rat, GH3 cells); assay: qHTS assay to identify small molecule agonists of the thyroid receptor (TR) signaling pathway (AID 743066; calls by dose curve)
[25] = target: Estrogen receptor (Homo sapiens) (UniProt P03372); assay: qHTS assay to identify small molecule antagonists of the estrogen receptor alpha (ER-alpha) signaling pathway (AID 743069; active = well fitted curve in the direction sought with a large enough effect in the signal ratio in the repeat runs, not every such curve was filed as active; the % refers to the signal ratio)
Chain of Estrogen receptor (Homo sapiens) (P03372 whole entry, looked up): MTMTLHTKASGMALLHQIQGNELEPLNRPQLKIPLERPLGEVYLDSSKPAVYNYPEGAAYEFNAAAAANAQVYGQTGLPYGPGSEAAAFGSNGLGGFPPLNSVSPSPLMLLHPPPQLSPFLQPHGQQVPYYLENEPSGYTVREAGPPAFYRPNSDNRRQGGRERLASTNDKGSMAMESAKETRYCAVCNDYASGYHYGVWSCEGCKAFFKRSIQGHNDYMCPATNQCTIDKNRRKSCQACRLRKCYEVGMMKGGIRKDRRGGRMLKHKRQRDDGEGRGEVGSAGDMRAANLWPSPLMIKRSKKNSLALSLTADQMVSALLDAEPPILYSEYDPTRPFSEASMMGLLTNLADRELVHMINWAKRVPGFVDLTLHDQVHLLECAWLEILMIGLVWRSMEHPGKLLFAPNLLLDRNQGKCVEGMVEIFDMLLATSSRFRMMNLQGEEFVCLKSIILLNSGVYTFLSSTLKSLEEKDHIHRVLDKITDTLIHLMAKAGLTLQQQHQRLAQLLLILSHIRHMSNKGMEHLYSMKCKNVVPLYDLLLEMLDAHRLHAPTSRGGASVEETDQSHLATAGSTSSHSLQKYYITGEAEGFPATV
Summary of the method: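 Estradiol-stimulated ER-alpha-UAS-bla HEK293 cells, 18 hr compound exposure at 37C. LiveBLAzer B/G substrate, 2 hr RT, fluorescence read.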

[26] = qHTS assay to identify small molecule antagonists of the estrogen receptor alpha (ER-alpha) signaling pathway - cell viability counter screen (AID 743074; calls by dose curve;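 also: HEK293 cells carrying ER-alpha-UAS-bla reporter stimulated with 17beta-estradiol; nearly all actives have a fitted effect of over 45% in size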)
[27] = target: Estrogen receptor (Homo sapiens) (UniProt P03372); assay: qHTS assay to identify small molecule agonists of the estrogen receptor alpha (ER-alpha) signaling pathway (AID 743075; calls by dose curve;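 also: HEK293 GripTite cells with ER-alpha and UAS-driven beta-lactamase reporter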)
[28] = target: Estrogen receptor (Homo sapiens) (UniProt P03372); assay: qHTS assay to identify small molecule agonists of the estrogen receptor alpha (ER-alpha) signaling pathway using the BG1 cell line (AID 743079); also: nearly all actives have a fitted effect of over 20% in size
[29] = qHTS assay to identify small molecule antagonists of the estrogen receptor alpha (ER-alpha) signaling pathway using the BG1 cell line (AID 743080; calls by dose curve;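 also: BG1 cells stimulated with 17beta-estradiol alongside compound; series mostly up to about 70 µM; nearly all actives have a fitted effect of over 25% in size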)
Summary of the method: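 BG1-Luc-4E2 cells (endogenous full-length ER-alpha, stable 4×ERE-luciferase) were starved 5 days in phenol-red-free medium with 10% charcoal-stripped FBS, plated 24 h, then given compound plus 17beta-estradiol for 21.5 h at 37 C; ONE-Glo luminescence read after 30 min.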

[30] = qHTS assay to identify small molecule antagonists of the estrogen receptor alpha (ER-alpha) signaling pathway using the BG1 cell line - cell viability counter screen (AID 743081);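 also: compound given together with 17beta-estradiol as the ER stimulus; nearly all actives have a fitted effect of over 45% in size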; also: potency is read from the fitted curve at half-maximal effect
[31] = target: Aromatase (Homo sapiens) (UniProt P11511); assay: qHTS assay to identify aromatase inhibitors (AID 743083)
Chain of Aromatase (Homo sapiens) (P11511 whole entry, looked up): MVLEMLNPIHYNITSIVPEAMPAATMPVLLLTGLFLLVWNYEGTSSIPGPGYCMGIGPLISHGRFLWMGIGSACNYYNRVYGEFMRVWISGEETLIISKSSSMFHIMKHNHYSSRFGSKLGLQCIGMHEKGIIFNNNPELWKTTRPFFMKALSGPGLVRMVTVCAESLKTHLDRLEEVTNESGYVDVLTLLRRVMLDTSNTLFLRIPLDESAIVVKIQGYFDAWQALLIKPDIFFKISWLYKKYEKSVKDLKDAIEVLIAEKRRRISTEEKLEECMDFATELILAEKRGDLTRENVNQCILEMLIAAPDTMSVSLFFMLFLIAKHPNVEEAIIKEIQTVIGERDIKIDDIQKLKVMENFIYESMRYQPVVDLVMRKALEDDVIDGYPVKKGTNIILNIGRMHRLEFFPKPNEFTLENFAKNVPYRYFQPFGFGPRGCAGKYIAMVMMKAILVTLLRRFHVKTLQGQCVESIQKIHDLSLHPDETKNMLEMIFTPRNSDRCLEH

[32] = qHTS assay to identify aromatase inhibitors - cell viability counter screen (AID 743084)
[33] = target: Aryl hydrocarbon receptor (Homo sapiens) (UniProt P35869); assay: qHTS assay to identify small molecule that activate the aryl hydrocarbon receptor (AhR) signaling pathway (AID 743085);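 also: HG2L7.5c1 human HepG2 liver cells with stably integrated DRE-driven firefly reporter; series mostly up to about 70 µM; nearly all actives have a fitted effect of over 15% in size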
Chain of Aryl hydrocarbon receptor (Homo sapiens) (P35869 whole entry, looked up): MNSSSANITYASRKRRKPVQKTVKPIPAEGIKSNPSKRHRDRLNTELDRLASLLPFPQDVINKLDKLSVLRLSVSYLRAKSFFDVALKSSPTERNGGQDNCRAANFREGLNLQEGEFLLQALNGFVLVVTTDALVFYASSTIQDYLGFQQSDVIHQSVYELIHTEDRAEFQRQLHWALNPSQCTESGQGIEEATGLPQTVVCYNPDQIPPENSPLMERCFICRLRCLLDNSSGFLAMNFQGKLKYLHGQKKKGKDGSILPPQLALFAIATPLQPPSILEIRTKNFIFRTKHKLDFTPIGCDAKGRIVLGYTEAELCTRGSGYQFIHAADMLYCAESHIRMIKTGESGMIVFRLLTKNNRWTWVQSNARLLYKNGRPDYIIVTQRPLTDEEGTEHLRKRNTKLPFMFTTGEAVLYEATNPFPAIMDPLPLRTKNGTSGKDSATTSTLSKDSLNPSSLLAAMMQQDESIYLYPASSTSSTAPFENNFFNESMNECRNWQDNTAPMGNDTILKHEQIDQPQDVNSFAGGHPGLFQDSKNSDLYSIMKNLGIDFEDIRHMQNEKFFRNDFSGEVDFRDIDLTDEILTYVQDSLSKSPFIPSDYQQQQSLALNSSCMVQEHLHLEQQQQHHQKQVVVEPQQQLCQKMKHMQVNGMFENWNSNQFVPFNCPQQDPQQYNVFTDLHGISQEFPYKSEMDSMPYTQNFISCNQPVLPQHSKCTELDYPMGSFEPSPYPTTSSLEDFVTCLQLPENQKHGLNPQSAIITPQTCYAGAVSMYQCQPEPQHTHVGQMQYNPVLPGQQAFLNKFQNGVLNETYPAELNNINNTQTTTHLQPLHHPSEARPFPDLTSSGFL
Summary of the method: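 Steps: seed HepG2-AhR-luc cells; allow 5 h at 37C; pin-transfer test compound or vehicle; incubate 24 h at 37C; add viability dye (30 min, 37C) and read fluorescence; add luciferase substrate (30 min, RT) and read luminescence.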

[34] = qHTS assay to identify small molecule that activate the aryl hydrocarbon receptor (AhR) signaling pathway - cell viability counter screen (AID 743086);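 also: HepG2 liver cells carrying the AhR DRE luciferase reporter; series mostly up to about 70 µM; nearly all actives have a fitted effect of over 45% in size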
Summary of the method: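 HepG2-AhR-luc (HG2L7.5c1) cells, 4000/well, were preincubated 5 h at 37C, exposed to compound in qHTS format for 24 hr at 37C, then given CellTiter-Fluor for 30 min; viability was read as fluorescence in the reporter wells.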

[35] = target: Glucocorticoid receptor (Homo sapiens) (UniProt P04150); assay: qHTS assay to identify small molecule agonists of the glucocorticoid receptor (GR) signaling pathway (AID 720691; active = well fitted activation curve with a large enough effect in the signal ratio in the repeat runs, not every such curve was filed as active; the % refers to the signal ratio)
Chain of Glucocorticoid receptor (Homo sapiens) (P04150 whole entry, looked up): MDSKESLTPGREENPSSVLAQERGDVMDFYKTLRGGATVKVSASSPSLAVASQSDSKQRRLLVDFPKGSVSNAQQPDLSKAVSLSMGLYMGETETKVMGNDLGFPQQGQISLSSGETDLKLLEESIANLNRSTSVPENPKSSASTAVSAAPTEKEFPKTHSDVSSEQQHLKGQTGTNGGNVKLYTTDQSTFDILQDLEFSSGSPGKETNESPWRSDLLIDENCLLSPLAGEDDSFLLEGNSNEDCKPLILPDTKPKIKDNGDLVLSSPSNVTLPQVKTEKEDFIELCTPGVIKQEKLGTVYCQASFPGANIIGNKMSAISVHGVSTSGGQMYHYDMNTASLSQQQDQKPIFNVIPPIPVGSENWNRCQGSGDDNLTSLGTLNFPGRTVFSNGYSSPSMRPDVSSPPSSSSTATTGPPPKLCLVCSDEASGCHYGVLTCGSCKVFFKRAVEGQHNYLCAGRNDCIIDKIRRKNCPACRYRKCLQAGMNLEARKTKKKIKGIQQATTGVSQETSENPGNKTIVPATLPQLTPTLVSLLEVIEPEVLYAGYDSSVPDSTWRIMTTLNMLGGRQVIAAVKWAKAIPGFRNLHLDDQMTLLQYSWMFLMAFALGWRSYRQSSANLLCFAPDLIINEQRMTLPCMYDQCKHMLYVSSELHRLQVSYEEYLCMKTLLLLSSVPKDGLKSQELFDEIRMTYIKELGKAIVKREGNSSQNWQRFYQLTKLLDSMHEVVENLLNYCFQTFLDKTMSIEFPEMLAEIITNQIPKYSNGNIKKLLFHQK
Summary of the method: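 GR-bla HeLa cells (beta-lactamase reporter under glucocorticoid response element) were plated 4 h at 37 C/5% CO2, given compounds in DMSO, and incubated 18 h at 37 C. LiveBLAzer B/G FRET substrate was added for 2 h at room temperature, then fluorescence intensity read.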

[36] = target: Glucocorticoid receptor (Homo sapiens) (UniProt P04150); assay: qHTS assay to identify small molecule antagonists of the glucocorticoid receptor (GR) signaling pathway (AID 720692; active = well fitted inhibition curve with a large enough effect in the signal ratio in the repeat runs, not every such curve was filed as active; the % refers to the signal ratio)
Summary of the method: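 GR-bla HeLa cells (beta-lactamase reporter under glucocorticoid response element) were pre-plated 4 h at 37 C, treated with compounds plus 5 nM dexamethasone (final) for 18 h, then read by LiveBLAzer B/G FRET fluorescence after 2 h.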

[37] = qHTS assay to identify small molecule antagonists of the androgen receptor (AR) signaling pathway using the MDA cell line - cell viability counter screen (AID 743041; also: nearly all actives have a fitted effect of over 45% in size)
Summary of the method: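 Viability counter screen run alongside the AR antagonist reporter: cells seeded 5 h before compound, R1881 added, 16 h incubation at 37C without CO2, fluorescent CellTiter-Fluor signal quantified.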

Measured: Potency

O=C(c1ccc(F)cc1)C1CCN(CCn2c(=O)[nH]c3ccccc3c2=O)CC1
inactive: [1] | [2]

Cc1cc(O)ccc1O
inactive: [2]
active: [3] 71.8 µM

CCCCCCCCCCC[C@@H](C[C@@H]1OC(=O)[C@H]1CCCCCC)OC(=O)[C@H](CC(C)C)NC=O
inactive: [2]

COc1ccc2c(c1OC)C(=O)O[C@@H]2[C@H]1c2c(cc3c(c2OC)OCO3)CCN1C
inactive: [3] | [2]

N=C1N=C(N)c2cc3ccccc3cc21
inactive: [2]

CC(C)(C)c1ccc(-c2ccc(C(C)(C)C)cc2)cc1
inactive: [3] | [2]

COc1cccc(-c2ccc(/C=C\CN3CCCCCC3)cc2Cl)c1
active: [3] 31.6 µM
inactive: [2]

[Cu+]
inactive: [3]

CCc1cc(SCc2sc(-c3ccc(C(F)(F)F)cc3)nc2CN2CCN(c3ccc(OC)cc3)CC2)ccc1OCC(=O)O
inactive: [3] | [2]

CCCCCCCCCCCCCCCCCCOS(=O)(=O)O
inactive: [3] | [2]

COc1cc(C[C@H](C)N)c(OC)cc1Br
active: [18] 70.4 µM | [19] 62.7 µM | [20] 70.4 µM | [22] 70.4 µM | [23] 31.4 µM | [30] 15.8 µM
not listed: [1] | [2] | [3] | [35] | [36] | [37]
inactive: all other assays above

CC[C@@H](O)C(C[C@@H](C)N(C)C)(c1ccccc1)c1ccccc1
active: [18] 55.1 µM
not listed: [1] | [2] | [3] | [4] | [7] | [19] | [20] | [22] | [23] | [24] | [26] | [28]
inactive: all other assays above
